Measured values published in ChEMBL document CHEMBL3988442, “University of Dundee, Small-Polar-MMV Screening Library” (2021).

Each molecule was assayed against Shiga toxin 2 (Escherichia coli O157:H7) (UniProt P09385+P09386) (assay: E. coli 0.157:H7 Shiga Toxin SOP - stx2 screening assay). Conditions: 30 µM.
Type: functional
Parameters: scale not given: direction of the effect not stated beside the values

Compared with `CC(C)n1ccnc1CN1CCCN(C(=O)c2nccnc2N)CC1`, `CC(C)c1nccn1C1CCCN(C(=O)c2ccnc(N(C)C)c2)C1` (stereo not given) is lower in Percent Effect: -13.7% for the first, -29.7% for the second.

First: COc1ccc(C2=C(C)C(N3CCc4ccccc43)=NS2(=O)=O)cc1
Second: COc1cccc(-c2noc(C3CCN(Cc4cccs4)C3)n2)c1 (stereo not given)
The Percent Effect of the first is higher: -24.6% for the first, -30% for the second.

Going from `COCCCN1CCc2cncnc2C1` to `COCC1c2c(cnn2CC2CC2)CCN1Cc1nccs1` (stereo not given), the Percent Effect falls from -35.2% to -52.1%.

Compared with `CC(=O)N1CCC(C(=O)NCCN2CCC(C)CC2)CC1`, `CN(CCN1CCCCCC1)C(=O)c1cc(CN2CCC(O)CC2)on1` is lower in Percent Effect: 0.682% for the first, -37.1% for the second.

Compared with `Cc1cc(CN2CCC(c3ccnn3CCO)CC2)no1`, `Cc1nc(CN2CCCC(NCc3ccsc3)C2)no1` (stereo not given) is higher in Percent Effect: -16.1% for the first, -14.2% for the second.

First: CC(=O)N1CC(=O)N(c2cnn(C)c2)CC12CCN(Cc1ccsc1)C2 (stereo not given)
Second: CN(C)C(=O)NC1COC2(CCN(Cc3ccccc3)CC2)C1 (stereo not given)
The Percent Effect of the first is lower: -25.5% for the first, -5.12% for the second.

Compared with `CN(C)C(=O)[C@@H]1CCO[C@@H]2CCN(Cc3ccc4c(c3)OCO4)C[C@@H]21`, `CCc1cnc(N2C[C@H]3C[C@H](C(=O)N(C)C)[C@@H](C2)O3)nc1` is higher in Percent Effect: -27.6% for the first, -0.162% for the second.

Compared with `CCNC(=O)c1ncn2c1CN(C)S(=O)(=O)c1ccccc1-2`, `Cc1nnc2n1CCN(C(=O)c1cc(C)n(-c3ccccn3)c1C)C2` is higher in Percent Effect: -5.52% for the first, 32.2% for the second.

Compared with `CCn1nc(C)c2ccn(CC(=O)NC3CCCC3)c(=O)c21`, `COCc1nc(C(=O)N2CCCC2c2c(C)nn(C)c2C)cs1` (stereo not given) is lower in Percent Effect: 12.1% for the first, -13.6% for the second.

Going from `O=C(CCCn1cncn1)NC1(c2ccccc2)CCC1` to `COCCN1CCN(CCCS(=O)(=O)c2ccccc2)CC1C` (stereo not given), the Percent Effect rises from -17.7% to -5.54%.

Going from `COCCC(=O)N1C[C@H]2CN(Cc3cccc(C)n3)C(=O)[C@H]2C1` to `CCc1nc(C2CCCN2C(=O)CCc2cccs2)no1` (stereo not given), the Percent Effect rises from -18.7% to 24%.

Going from `Cc1noc(C(C)C)c1C(=O)NCCCOC(C)C` to `CC(C)OCCOCc1cccc(NC(=O)NCc2ccccn2)c1`, the Percent Effect falls from -6.05% to -20.3%.

Compared with `Cc1ccc(NC2CCN(C(=O)CC3CCCO3)CC2)nn1` (stereo not given), `CNC(=O)NC(=O)CN1CCC(c2cccc(F)c2)C1` (stereo not given) is higher in Percent Effect: 4.7% for the first, 19.2% for the second.

First: COc1cc(C2CC(=O)Oc3cc(C)[nH]c(=O)c32)ccc1OC(F)F (stereo not given)
Second: O=C(NCc1cc[nH]n1)NCC(O)c1ccc(F)cc1F (stereo not given)
The Percent Effect of the first is lower: -43.6% for the first, -25% for the second.

Compared with `C[C@]1(O)CCN(Cc2cncs2)C[C@@H]1Oc1cccc(F)c1`, `Cc1cc(CN2CCC(CNC(=O)c3ccc(O)c(Cl)c3)C2)[nH]n1` (stereo not given) is lower in Percent Effect: 35.4% for the first, -15.7% for the second.

Going from `CS(=O)(=O)NCc1cn2c(n1)CN(C(=O)c1ccc[nH]1)CC2` to `CC(O)CN1CCN(C(=O)c2cccc(CC#N)c2)CC1` (stereo not given), the Percent Effect falls from -6.4% to -54.8%.

Compared with `NC(=O)COc1ccc(CNCc2ccc(F)c(F)c2)cc1`, `Cc1nn(C)c(N(C)C)c1CNCc1cccnc1-n1cncn1` is higher in Percent Effect: -31.1% for the first, -5.81% for the second.

Compared with `Cc1csc(CNC(=O)N(C)Cc2cnn(C)c2)n1`, `COc1c(C2CCCN2C(=O)c2csc(C(C)C)n2)c(C)nn1C` (stereo not given) is higher in Percent Effect: -1.35% for the first, 4.42% for the second.

Compared with `CCc1nc(CN(C)C2CCN(CCS(C)(=O)=O)C2)no1` (stereo not given), `CCc1nc(CN2CCCN(c3ncnc4ccccc34)CC2)no1` is lower in Percent Effect: -32.8% for the first, -69.3% for the second.

Going from `c1cnn(CC2CCCCN2Cc2cn3ccsc3n2)c1` (stereo not given) to `CC(C)n1ncc2c1NC(=O)CSC2C(C)(C)C` (stereo not given), the Percent Effect falls from -12.1% to -13.8%.
